Measurements: the supplement of paper PMC10849652
Of roughly 7,900 targets only a part is listed; those with a hit were picked by preference. About 0.6% of all pairs of compound and target were hits.

Key:
Test in all cases: log2 fold change, soluble protein after heating vs DMSO (PISA); higher = thermal stabilisation; K562 cells, 10 uM, 30 min; active = over 0.2 and 3.5 SD of the protein, either way, in both replicates (recomputed)
[1] = compound: C1=CC=C(C=C1)[C@H](COC2=CC3=C(C=C2)NC(=O)N3)NC(=O)C4=CC=CN(C4=O)CC5=CC(=C(C=C5)F)F
In short: (§1)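 K562 cells at 2×10^6 cells/mL were given 10 μM compound for 30 min. Aliquots then went through 3 min of heating across 48°C-58°C, were pooled, and were extracted in PBS with 0.5% NP-40 at 4°C, and the supernatant after 21,000xg for 90 min was quantified by TMTpro 16plex LC-MS/MS with channel sums equalised. Thermal stability relative to control samples, from duplicates, is given as log2 fold change.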

[2] = compound: CC1=C(SC2=C1C(=N[C@H](C3=NN=C(N32)C)CC(=O)N)C4=CC=C(C=C4)Cl)C
In short: as §1

[3] = compound: CC1=C2C(=CC=C1)N=C(N(C2=O)C3=CC=CC=C3C)CN4C=NC5=C(N=CN=C54)N
In short: as §1

[4] = compound: Cc1sc2c(c1C)C(c1ccc(Cl)cc1)=N[C@@H](CC(=O)OC(C)(C)C)c1nnc(C)n1-2
In short: as §1

[5] = compound: c1ccc([C@@H]2C[C@H]2NC2CCNCC2)cc1
In short: as §1

Measured: log2 fold change

PTPN23 (UniProt Q9H3S7)
inactive: [1] -0.038 | [2] 0.048 | [3] 0.054 | [4] 0 | [5] 0.038

PCTP (UniProt Q9UKL6)
inactive: [1] -0.033 | [2] -0.101 | [3] 0.028 | [4] -0.023 | [5] 0.018

PPID (UniProt Q08752)
Sequence of UniProt Q08752 (Q08752 whole entry, looked up): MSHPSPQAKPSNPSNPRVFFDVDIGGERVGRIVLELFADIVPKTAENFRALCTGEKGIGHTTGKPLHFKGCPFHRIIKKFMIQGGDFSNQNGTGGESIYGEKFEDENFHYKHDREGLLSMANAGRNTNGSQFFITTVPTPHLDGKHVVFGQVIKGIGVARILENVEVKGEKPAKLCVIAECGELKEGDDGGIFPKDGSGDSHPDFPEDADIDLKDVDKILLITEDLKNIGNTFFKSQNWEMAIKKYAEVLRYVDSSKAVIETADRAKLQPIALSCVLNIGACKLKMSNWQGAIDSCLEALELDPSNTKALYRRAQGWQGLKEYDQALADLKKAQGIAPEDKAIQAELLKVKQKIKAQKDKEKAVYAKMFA
inactive: [1] -0.079 | [2] 0.031 | [3] 0.036 | [4] -0.035 | [5] -0.031

PIK3C3 (UniProt Q8NEB9)
Sequence of UniProt Q8NEB9 (Q8NEB9 whole entry, looked up): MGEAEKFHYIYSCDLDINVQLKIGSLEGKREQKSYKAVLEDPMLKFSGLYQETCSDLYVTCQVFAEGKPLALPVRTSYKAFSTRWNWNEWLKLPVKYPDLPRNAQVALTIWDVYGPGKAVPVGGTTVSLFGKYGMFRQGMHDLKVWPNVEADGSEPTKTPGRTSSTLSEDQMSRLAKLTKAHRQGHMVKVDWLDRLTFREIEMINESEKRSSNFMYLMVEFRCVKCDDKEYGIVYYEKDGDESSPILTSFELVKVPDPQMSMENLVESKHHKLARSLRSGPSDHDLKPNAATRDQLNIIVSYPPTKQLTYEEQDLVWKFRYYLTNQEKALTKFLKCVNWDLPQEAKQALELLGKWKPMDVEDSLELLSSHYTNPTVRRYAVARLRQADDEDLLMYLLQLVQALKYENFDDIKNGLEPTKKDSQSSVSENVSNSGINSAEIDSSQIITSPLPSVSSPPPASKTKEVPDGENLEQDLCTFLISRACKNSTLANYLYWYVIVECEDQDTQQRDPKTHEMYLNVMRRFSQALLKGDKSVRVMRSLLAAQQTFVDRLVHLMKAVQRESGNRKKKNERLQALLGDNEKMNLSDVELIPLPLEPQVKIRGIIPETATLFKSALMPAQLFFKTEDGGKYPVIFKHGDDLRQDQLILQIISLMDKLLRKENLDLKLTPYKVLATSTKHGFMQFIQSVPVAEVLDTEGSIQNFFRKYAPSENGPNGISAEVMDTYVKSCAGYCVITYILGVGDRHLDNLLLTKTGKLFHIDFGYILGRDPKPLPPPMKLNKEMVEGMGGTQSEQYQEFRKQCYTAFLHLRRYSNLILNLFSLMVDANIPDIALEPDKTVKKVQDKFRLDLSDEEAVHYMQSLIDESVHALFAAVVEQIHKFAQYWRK
inactive: [1] -0.038 | [2] 0.005 | [3] 0.009 | [4] 0.009 | [5] -0.01

PSMD6 (UniProt Q15008)
Sequence of UniProt Q15008 (Q15008 whole entry, looked up): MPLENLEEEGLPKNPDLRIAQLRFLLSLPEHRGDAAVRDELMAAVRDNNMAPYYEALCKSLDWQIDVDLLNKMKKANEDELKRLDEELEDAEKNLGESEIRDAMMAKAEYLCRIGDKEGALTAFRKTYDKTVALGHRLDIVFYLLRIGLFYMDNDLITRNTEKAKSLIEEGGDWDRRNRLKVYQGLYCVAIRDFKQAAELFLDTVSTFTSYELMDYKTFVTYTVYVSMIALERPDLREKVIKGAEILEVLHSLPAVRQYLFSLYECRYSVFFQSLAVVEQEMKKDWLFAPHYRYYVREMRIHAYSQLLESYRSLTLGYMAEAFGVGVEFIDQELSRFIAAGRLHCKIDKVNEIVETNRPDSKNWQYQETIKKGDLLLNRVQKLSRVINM
inactive: [1] 0.019 | [2] -0.088 | [3] -0.116 | [4] -0.006 | [5] 0.001

POLR3D (UniProt P05423)
Sequence of UniProt P05423 (P05423 whole entry, looked up): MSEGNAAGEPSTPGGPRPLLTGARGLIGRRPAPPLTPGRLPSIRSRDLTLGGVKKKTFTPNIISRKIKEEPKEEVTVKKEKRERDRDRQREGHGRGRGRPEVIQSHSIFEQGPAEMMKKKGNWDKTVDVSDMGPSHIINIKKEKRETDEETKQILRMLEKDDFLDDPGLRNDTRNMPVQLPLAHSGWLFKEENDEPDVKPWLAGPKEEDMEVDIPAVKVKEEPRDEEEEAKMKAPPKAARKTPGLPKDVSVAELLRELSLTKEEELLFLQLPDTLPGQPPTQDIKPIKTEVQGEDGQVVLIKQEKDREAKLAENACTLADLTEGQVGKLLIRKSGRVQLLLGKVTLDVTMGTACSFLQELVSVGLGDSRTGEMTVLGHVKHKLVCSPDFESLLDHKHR
inactive: [1] 0.008 | [2] -0.072 | [3] -0.013 | [4] 0.056 | [5] 0.096

PTPMT1 (UniProt Q8WUK0)
Sequence of UniProt Q8WUK0 (Q8WUK0 whole entry, looked up): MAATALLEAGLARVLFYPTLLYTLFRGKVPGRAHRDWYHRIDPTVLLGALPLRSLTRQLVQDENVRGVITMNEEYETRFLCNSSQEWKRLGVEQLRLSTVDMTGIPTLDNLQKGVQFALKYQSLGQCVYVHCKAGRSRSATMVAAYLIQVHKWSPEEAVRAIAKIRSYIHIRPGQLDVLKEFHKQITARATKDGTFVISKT
inactive: [1] -0.019 | [2] 0.086 | [3] 0.029 | [4] 0.066 | [5] 0.01

PEX11B (UniProt O96011)
Sequence of UniProt O96011 (O96011 whole entry, looked up, change not shown): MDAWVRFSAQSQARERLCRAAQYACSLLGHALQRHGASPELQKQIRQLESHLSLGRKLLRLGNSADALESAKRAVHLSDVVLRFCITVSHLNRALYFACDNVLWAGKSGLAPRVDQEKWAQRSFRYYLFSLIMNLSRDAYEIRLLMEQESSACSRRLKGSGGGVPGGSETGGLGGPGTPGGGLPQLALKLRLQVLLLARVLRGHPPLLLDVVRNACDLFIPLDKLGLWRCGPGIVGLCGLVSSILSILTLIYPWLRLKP
inactive: [1] -0.027 | [2] 0.056 | [3] -0.01 | [4] -0.008 | [5] -0.005

PXK (UniProt Q7Z7A4)
inactive: [1] -0.015 | [2] 0.04 | [3] 0.098 | [4] 0.011 | [5] -0.045

PARG (UniProt Q86W56)
inactive: [1] -0.043 | [2] -0.013 | [3] 0.018 | [4] -0.009 | [5] -0.075

QKI (UniProt Q96PU8)
Sequence of UniProt Q96PU8 (Q96PU8 whole entry, looked up): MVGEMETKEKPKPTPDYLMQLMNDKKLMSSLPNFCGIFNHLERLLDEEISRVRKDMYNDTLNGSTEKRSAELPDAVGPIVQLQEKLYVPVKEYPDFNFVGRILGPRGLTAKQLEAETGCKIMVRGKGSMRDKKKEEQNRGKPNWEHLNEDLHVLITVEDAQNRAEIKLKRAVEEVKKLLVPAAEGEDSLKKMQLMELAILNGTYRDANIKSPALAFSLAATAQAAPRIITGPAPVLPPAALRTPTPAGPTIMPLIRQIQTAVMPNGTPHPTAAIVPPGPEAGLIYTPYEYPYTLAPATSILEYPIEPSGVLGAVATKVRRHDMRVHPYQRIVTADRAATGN
inactive: [1] -0.016 | [2] 0.039 | [3] 0.105 | [4] -0.082 | [5] 0.01

PSMD7 (UniProt P51665)
Sequence of UniProt P51665 (P51665 whole entry, looked up): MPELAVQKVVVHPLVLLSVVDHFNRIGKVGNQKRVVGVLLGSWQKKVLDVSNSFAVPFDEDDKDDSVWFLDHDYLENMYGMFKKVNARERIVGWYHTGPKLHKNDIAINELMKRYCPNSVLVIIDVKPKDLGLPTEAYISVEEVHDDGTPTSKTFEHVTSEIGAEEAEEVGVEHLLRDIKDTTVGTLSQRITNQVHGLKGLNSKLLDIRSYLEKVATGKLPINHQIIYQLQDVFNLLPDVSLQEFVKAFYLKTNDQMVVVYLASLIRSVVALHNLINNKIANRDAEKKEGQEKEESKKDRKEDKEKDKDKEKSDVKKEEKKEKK
inactive: [1] 0.033 | [2] -0.102 | [3] -0.024 | [4] 0.034 | [5] 0

PMPCA (UniProt Q10713)
inactive: [1] -0.015 | [2] 0.121 | [3] 0.06 | [4] 0.018 | [5] -0.047

PTGES3 (UniProt Q15185)
Sequence of UniProt Q15185 (Q15185 whole entry, looked up): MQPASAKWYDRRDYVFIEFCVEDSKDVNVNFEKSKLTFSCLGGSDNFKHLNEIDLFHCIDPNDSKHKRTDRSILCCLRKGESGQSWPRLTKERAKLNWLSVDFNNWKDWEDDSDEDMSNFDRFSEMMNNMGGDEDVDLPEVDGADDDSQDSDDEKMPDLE
inactive: [1] -0.009 | [2] 0.016 | [3] 0.067 | [4] -0.046 | [5] -0.063

PPP1R12A (UniProt O14974)
inactive: [1] 0.005 | [2] 0.057 | [3] 0.047 | [4] 0.035 | [5] -0.008

PGGHG (UniProt Q32M88)
inactive: [1] -0.052 | [2] -0.09 | [3] -0.088 | [4] -0.084 | [5] 0.213

PRKAG1 isoform 3 (UniProt P54619)
Sequence of UniProt P54619 (P54619 whole entry, looked up): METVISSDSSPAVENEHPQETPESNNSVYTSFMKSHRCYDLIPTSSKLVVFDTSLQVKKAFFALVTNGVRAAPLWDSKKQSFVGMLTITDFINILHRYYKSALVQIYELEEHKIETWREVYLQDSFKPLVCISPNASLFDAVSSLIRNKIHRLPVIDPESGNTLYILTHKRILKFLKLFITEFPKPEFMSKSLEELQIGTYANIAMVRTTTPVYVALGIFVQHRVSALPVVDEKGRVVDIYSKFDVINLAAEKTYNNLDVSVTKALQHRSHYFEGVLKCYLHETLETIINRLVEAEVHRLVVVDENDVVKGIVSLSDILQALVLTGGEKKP
inactive: [1] -0.008 | [2] 0.067 | [3] 0.019 | [4] -0.011 | [5] -0.017

PKM (UniProt P14618)
inactive: [1] -0.008 | [2] 0.032 | [3] 0.004 | [4] -0.005 | [5] 0.026

PPP1CA (UniProt P62136)
Sequence of UniProt P62136 (P62136 whole entry, looked up): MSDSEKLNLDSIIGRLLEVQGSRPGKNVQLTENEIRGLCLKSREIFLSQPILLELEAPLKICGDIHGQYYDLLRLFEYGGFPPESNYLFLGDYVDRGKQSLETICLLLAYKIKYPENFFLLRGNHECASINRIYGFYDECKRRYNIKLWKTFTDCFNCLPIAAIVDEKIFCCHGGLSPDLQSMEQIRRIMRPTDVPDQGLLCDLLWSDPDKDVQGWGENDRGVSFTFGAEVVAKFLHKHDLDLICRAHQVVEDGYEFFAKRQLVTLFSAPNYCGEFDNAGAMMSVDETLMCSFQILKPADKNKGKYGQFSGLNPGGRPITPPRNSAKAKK
inactive: [1] 0.003 | [2] 0.022 | [3] 0.025 | [4] 0.016 | [5] 0.015

PSMD8 (UniProt P48556)
Sequence of UniProt P48556 (P48556 whole entry, looked up): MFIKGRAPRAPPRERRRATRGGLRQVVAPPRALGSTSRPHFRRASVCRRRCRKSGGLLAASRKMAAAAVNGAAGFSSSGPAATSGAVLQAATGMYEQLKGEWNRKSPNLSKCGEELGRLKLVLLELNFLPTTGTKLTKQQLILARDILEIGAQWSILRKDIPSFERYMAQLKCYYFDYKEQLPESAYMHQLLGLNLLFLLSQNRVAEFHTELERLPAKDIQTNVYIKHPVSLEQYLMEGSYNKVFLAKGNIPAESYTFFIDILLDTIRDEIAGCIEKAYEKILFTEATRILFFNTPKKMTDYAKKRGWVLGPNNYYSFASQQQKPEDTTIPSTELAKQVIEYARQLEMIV
inactive: [1] 0.014 | [2] -0.07 | [3] -0.01 | [4] -0.001 | [5] 0.071

PIP4P2 (UniProt Q8N4L2)
Sequence of UniProt Q8N4L2 (Q8N4L2 whole entry, looked up): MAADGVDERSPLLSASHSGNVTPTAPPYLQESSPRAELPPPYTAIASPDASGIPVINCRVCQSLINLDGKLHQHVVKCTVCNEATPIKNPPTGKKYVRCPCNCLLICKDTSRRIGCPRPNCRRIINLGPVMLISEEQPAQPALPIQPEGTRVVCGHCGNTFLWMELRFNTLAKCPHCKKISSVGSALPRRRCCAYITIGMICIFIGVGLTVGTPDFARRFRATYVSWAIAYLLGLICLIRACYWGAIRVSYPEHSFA
inactive: [1] 0.045 | [2] 0.048 | [3] -0.066 | [4] -0.017 | [5] -0.018

PI4K2A (UniProt Q9BTU6)
inactive: [1] 0.015 | [2] 0.043 | [3] 0.064 | [4] -0.004 | [5] 0.013

PSMD12 (UniProt O00232)
inactive: [1] 0.021 | [2] -0.063 | [3] -0.066 | [4] -0.045 | [5] -0.009

POMP (UniProt Q9Y244)
Sequence of UniProt Q9Y244 (Q9Y244 whole entry, looked up): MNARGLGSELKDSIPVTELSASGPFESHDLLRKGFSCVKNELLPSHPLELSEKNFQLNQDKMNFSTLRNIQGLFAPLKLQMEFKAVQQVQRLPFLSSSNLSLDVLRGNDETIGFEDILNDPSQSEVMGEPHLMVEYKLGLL
inactive: [1] -0.101 | [2] -0.077 | [3] -0.069 | [4] -0.018 | [5] -0.009
